# Test results published in PubChem BioAssay (EPA / NIEHS).
# Calls of active or inactive are those of the source. Rule for the calls: active = hit-call score of the fitted dose curve at least 0.9, where 1 is the maximum; inactive = score below 0.9.
# Biological target: Nuclear respiratory factor 1 (Homo sapiens) (UniProt Q16656)
# Assay: ATG_NRF1_CIS: Attagene CIS-FACTORIAL HepG2 Assay for human Nuclear Respiratory Factor 1 (NRF1) Orphan Gene (AID 2282987)
# Settings: HepG2 NRF1 cis-element reporter, Attagene multiplex; actives raise or lower the signal
# Description: ATG_CIS is a cell-based, multiplexed-readout assay that uses HepG2, a human liver cell line, with measurements taken at 24 hours after chemical dosing in a 24-well plate.ATG_NRF1_CIS is one of 52 assay component(s) measured or calculated from the ATG_CIS assay. It is designed to make measurements of mRNA induction, a form of inducible reporter, as detected with fluorescence intensity signals by Reverse transcription polymerase chain reaction (RT-PCR) and Capillary electrophoresis technology.Data from the assay component ATG_NRF1_CIS was analyzed into 1 assay endpoint. This assay endpoint, ATG_NRF1_CIS, was analyzed with bidirectional fitting relative to DMSO as the negative control and baseline of activity. Using a type of inducible reporter, measures of mRNA for gain or loss-of-signal activity can be used to understand the reporter gene at the transcription factor-level as they relate to the gene NRF1. Furthermore, this assay endpoint can be referred to as a primary readout, because this assay has produced multiple assay endpoints where this one serves a reporter gene function. To generalize the intended target to other relatable targets, this assay endpoint is annotated to the dna binding intended target family, where the subfamily is nuclear respiratory factors.
# Human liver HepG2 cells are transiently transfected with multiple reporter transcription units (MRTUs) in 6-well plates using FuGene 6 reagent (Roche; 3 ml FuGene/1 mg DNA). The MRTU constructs are regulated by a cis-regulating element (promoter). […] A major difference between the CIS and TRANS system is that in CIS activities of endogenous TFs are measured, whereas the TRANS assay evaluates changes in activities of exogenous, chimeric NR-Gal4 proteins. […] At the end of 24 hour incubation, total RNA was isolated using TriZol reagent (Invitrogen). The isolated RNA is then reverse-transcribed using oligo(dT) primer and Mo-MLV reverse transcriptase (Invitrogen) with DNAse I (Ambion) treatment for 30 min. The one-tenth of the produced cDNA was amplified by PCR using Taq DNA polymerase (Invitrogen) and two reporter sequence-specific primers. The PCR products were fluorescently labeled by primer extension with 6-arboxyfluorescein (6-FAM) 5'-labeled reporter sequence-specific primer (2 min at 95 C, 20 s at 68 C and 10 min at 72 C) and these products were digested with 5U of HpaI (New England Biolabs) for 2h at 37 C. The fragments were purified using Qiaquick PCR columns (Qiagen), analyzed on an ABI 3130xL genetic analyzer (Applied Biosystems) with peak positions identified by using a set of X-rhodamine (ROX)-labeled MapMarker1000 molecular weight standards (BioVentures). The raw capillary electrophoresis data was processed using Attagraph software (Attagene).
# Chain of Nuclear respiratory factor 1 (Homo sapiens) (Q16656 whole entry, looked up): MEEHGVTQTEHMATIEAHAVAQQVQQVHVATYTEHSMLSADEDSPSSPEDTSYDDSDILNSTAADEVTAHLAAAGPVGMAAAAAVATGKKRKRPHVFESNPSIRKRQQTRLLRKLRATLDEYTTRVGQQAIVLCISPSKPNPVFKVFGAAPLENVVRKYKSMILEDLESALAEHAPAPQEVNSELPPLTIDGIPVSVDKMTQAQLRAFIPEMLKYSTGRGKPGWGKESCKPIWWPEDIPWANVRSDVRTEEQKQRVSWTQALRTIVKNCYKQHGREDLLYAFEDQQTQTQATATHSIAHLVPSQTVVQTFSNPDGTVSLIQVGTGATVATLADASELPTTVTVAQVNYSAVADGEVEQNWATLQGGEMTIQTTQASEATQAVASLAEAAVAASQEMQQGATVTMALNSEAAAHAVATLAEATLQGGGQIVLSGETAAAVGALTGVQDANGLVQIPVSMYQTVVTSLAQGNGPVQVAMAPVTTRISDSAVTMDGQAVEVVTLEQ
Compound,outcome,AC50
CC1(C)[C@H](C(=O)O[C@H](C#N)c2cccc(Oc3ccccc3)c2)[C@@H]1/C=C(\Cl)C(F)(F)F,inactive,
N#CS,inactive,
Clc1cnc(Oc2ccc(Oc3ncc(Cl)cc3Cl)cc2)c(Cl)c1,inactive,
N#Cc1ccncc1,inactive,
CCC[N+](CCC)(CCC)CCC,inactive,
O=C1c2ccccc2C(=O)C1C(=O)C(c1ccccc1)c1ccc(Cl)cc1 (stereo not given),inactive,
CC1(C)[C@H](/C=C2\CCSC2=O)[C@@H]1C(=O)OCc1coc(Cc2ccccc2)c1,inactive,
O=[N+]([O-])c1cc([As](=O)(O)O)ccc1O,inactive,
O=C(CCl)NCO,inactive,
C#CCO,inactive,
CN(C)CCN(C)C,inactive,
Cc1cc(C(F)(C(F)(F)F)C(F)(F)F)ccc1NC(=O)c1cccc(I)c1C(=O)NC(C)(C)CS(C)(=O)=O,inactive,
ClCCN1CCOCC1,inactive,
CCOC(=O)Cc1ccccc1,inactive,
Nc1c(Oc2ccccc2)cc(O)c2c1C(=O)c1ccccc1C2=O,inactive,
BrCCCCBr,inactive,
O=C(NC(=O)c1c(F)cccc1F)Nc1ccc(Cl)cc1,inactive,
O=C=Nc1ccc(Cl)cc1,inactive,
CCCCOC(=O)COC(=O)c1ccccc1C(=O)OCCCC,inactive,
C=CCOC(F)(C(F)(F)F)C(F)(F)F,inactive,

Compound,outcome,AC50
BrCc1ccc(Br)cc1,inactive,
CCOP(=S)(OCC)O/N=C(\C#N)c1ccccc1,inactive,
COP(=S)(OC)Oc1cc(Cl)c(I)cc1Cl,,55.6 µM (active)
Clc1cccc(Cl)c1Cl,inactive,
C1CN2CCN1CC2,inactive,
Oc1c(Br)cc(Br)cc1Br,inactive,
CCCCCCCCCCCCCl,inactive,
CC(C)CC(C)(c1ccc(O)cc1)c1ccc(O)cc1,inactive,
Cc1cc(SCc2sc(-c3ccc(C(F)(F)F)c(F)c3)nc2C)ccc1OCC(=O)O,inactive,
C[As+](C)(C)CC(=O)[O-],inactive,
CCCCOC(C)=O,inactive,
N#CCC#N,inactive,
CCOCn1c(-c2ccc(Cl)cc2)c(C#N)c(Br)c1C(F)(F)F,inactive,
C[N+](C)(C)Cc1ccccc1,inactive,
c1ccc2c(c1)Oc1ccccc1O2,inactive,
CCOP(=O)(OCC)SCCSCC,inactive,
COc1ccc([N+](=O)[O-])cc1O,inactive,
BrCC(Br)c1ccccc1 (stereo not given),inactive,
CS(=O)(=O)c1ccc(C(=O)C2C(=O)CCCC2=O)c(Cl)c1COCC(F)(F)F,inactive,
O=C(Cl)OCCOCCOC(=O)Cl,inactive,
